Bioassay records: PubChem BioAssay, National Center for Advancing Translational Sciences (NCATS)
In the library only some 11% were active in any assay of this set; here they are far more common.
ALDH1A1 block: qHTS Assay for Inhibitors of Aldehyde Dehydrogenase 1 (ALDH1A1); Potency, µM (top dose mostly 75.3 µM), for the others: at the highest dose activity, negative = inhibition, actives largely listed as inhibitors; Purified ALDH1A1, NADH fluorescence, propionaldehyde substrate; 7.3% of 220,000 active;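 note: potency is the fitted concentration of half-maximal effect; plate controls were no enzyme wells and a reference inhibitor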
HPGD inh: qHTS Assay for Inhibitors of HPGD (15-Hydroxyprostaglandin Dehydrogenase); 15-hydroxyprostaglandin dehydrogenase [NAD(+)] (Homo sapiens), P15428; purified HPGD, NADH fluorescence kinetic, PGE2 substrate; Potency, µM, without a hit: at the top dose activity change, negative = inhibition, hits mostly inhibitors; 4.3% of 150,000 active; AID 894, 2007; note: potency is the fitted concentration of half-maximal effect
Target sequence (P15428 whole entry, looked up): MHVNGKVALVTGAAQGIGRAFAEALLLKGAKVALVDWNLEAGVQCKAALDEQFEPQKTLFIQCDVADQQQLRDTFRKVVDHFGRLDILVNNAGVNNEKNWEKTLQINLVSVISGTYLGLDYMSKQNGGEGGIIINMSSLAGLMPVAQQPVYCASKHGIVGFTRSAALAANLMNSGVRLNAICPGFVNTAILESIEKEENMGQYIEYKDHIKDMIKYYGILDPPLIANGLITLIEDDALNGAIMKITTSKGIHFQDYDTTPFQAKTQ
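NADH formation kinetics: reaction with 30 uM PGE2 and 1 mM NAD+ (final), 20 nM enzyme, Tris-HCl pH 8 with Tween 20, after 15 min compound preincubation at room temperature. Fluorescence change, last versus first of five reads.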
PNC inhibitor: High Content Assay for Compounds that inhibit the Assembly of the Perinucleolar Compartment; 3.1% of 140,000 active; PC3M PTB-GFP, PNC prevalence imaging, 16 h; active compounds read low; AID 2417, 2010; activity change (PNC), negative = inhibition, % at 10 µM;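 active = readout at or below -70, meaning at least 70% loss of cells showing the perinucleolar compartment, a nuclear body marking cancer cells; inconclusive = readout between -30 and a set limit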;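 note: plate controls were DMSO wells for no effect and camptothecin positive control wells for full effect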
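Read-out is percentage of cells bearing a perinucleolar compartment, from automated 20x imaging of fixed, Hoechst-stained PC3M PTB-GFP cells. Cells were seeded 4 h, then exposed 16 h to compound (23 nl of library stock) in duplicate plates.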
IMPase inh: qHTS Assay for Identifying the Cell-Membrane Permeable IMPase Inhibitors. Inositol monophosphatase 1 (Rattus norvegicus), P97697. CHO-M1 cells, IP1 accumulation, HTRF TR-FRET ratio. inhibition (IP1 accumulation), % at 46.1 µM. 120,000 tested, under 10 active. AID 901, 2007; active = well fitted curve in the direction sought with a large enough effect in the signal ratio, not every such curve was filed as active; inconclusive = small, poorly fitted or top-dose-only effect, or a change in a side signal; inactive = no such curve, though single readings can be large or run the other way; the % refers to the signal ratio;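 note: cells stimulated with carbachol in lithium chloride buffer; plate controls were DMSO basal wells for no effect and reference inhibitor wells for full effect; higher means more IMPase inhibition seen as more IP1 and lower FRET ratio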
Target sequence (P97697 whole entry, looked up): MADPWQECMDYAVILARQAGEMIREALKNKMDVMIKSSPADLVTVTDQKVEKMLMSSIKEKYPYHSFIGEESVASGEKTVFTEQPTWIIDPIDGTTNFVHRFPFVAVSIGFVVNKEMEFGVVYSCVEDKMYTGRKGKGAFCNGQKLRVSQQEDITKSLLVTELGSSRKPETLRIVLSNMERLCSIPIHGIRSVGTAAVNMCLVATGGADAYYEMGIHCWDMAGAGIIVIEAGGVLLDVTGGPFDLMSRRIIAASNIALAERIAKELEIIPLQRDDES
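Carbachol-driven Gq signalling in CHO-M1 cells (2000/well) generates IP1. Compounds that block IMPase raise IP1 and so reduce the FRET signal from Eu-anti-IP1 and d2-IP1 after a 10 min room-temperature lysis.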
IMPase Li inh: qHTS Assay for Identifying the Cell-Membrane Permeable IMPase Inhibitors: Potentiation with Lithium; CHO-M1 cells, IP1 TR-FRET (IP-One), carbachol + lithium; Potency, µM (highest dose often 59.4 µM), without a hit: at the highest dose activity, negative = IMPase inhibition, actives largely listed as inhibitors; 0.35% of 210,000 active; active = well fitted inhibition curve with a large enough effect; inconclusive = small, poorly fitted or top-dose-only effect; inactive = no such curve, though single readings can be large or run the other way;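 note: IP1 builds up when IMPase is blocked and the TR-FRET signal falls; potency is the fitted concentration of half-maximal effect; plate controls were basal vehicle for no effect and high inhibitor control for full effect; nearly all actives have a fitted effect of over 50% in size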
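CHO cells stably expressing M1 receptor (2000/well, cultured 16–30 h) treated 30 min at 37C with compound plus low lithium. Cytosolic IP1 by TR-FRET (665/620 ratio and 620 channel) after 10 min lysis; AC50 by Hill fit.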
* = called active by the depositor; [ ] = remark or other dose. Unless noted, calls come from the whole dose curve; as a rule, active = well fitted inhibition curve with a large enough effect (not every such curve was filed as active); inconclusive = small, poorly fitted or top-dose-only effect, or another doubt; inactive = no such curve, though single readings can be large or run the other way. Unless noted, % is set by controls: 0 for no effect and ±100 for the full control effect.

For Cc1cc(-c2nnc3sc(-c4ccc(Cl)cc4Cl)nn23)n[nH]1 the results were ALDH1A1 block 2.9%, HPGD inh -26.9%, PNC inhibitor 3.4, IMPase inh 7.2 and IMPase Li inh 10µM*.
Screening Cc1cc(SCC(=O)NCCC2=CCCCC2)nc2ccccc12 returned ALDH1A1 block 33.5%, HPGD inh 25.1µM*, PNC inhibitor 3.9 and IMPase Li inh 17.8%.
Screening O=c1[nH]c2ccc(Cl)cc2c(-c2ccccc2)c1SC(=S)N1CCOCC1 returned ALDH1A1 block 8.91µM*, HPGD inh 20µM*, PNC inhibitor 0.0, IMPase inh 5.1 and IMPase Li inh 54.2%[38.3 µM].
`COC(=O)c1ccc2nc(NC(=O)C3CCCCC3)sc2c1` gave ALDH1A1 block 25.1µM* and IMPase Li inh 10.1%.
`c1ccc(-c2nc(-c3cccc4ccccc34)c(Nc3ccc4ccccc4c3)o2)cc1` gave ALDH1A1 block inconclusive, HPGD inh -6.9% and IMPase Li inh 12.8%.
For CCOC(=O)c1[nH]c2c(c1C)C(=O)CC(c1ccc(F)cc1)C2 (stereo not given) the results were ALDH1A1 block 7.3%, HPGD inh -4.2%, PNC inhibitor -94.6*, IMPase inh 3.1 and IMPase Li inh 11.9%[38.3 µM].
For CN(C)S(=O)(=O)c1ccc2[nH]cc(/C=C/c3nc4ccccc4c(=O)n3-c3ccccc3)c2c1 the results were ALDH1A1 block inconclusive, HPGD inh 256.5%, PNC inhibitor -80.1*, IMPase inh -2.9 and IMPase Li inh -11.8%[38.3 µM].
For Cc1ccc(/C=c2/sc3nnc(-c4ccccc4Cl)n3c2=O)o1 the results were ALDH1A1 block inconclusive, HPGD inh -22.0%, PNC inhibitor inconclusive, IMPase inh 2.3 and IMPase Li inh 6.0%[38.3 µM].
Screening Cc1ccc(N2C(=O)C3C(C2=O)C2C=CC3C23CC3)c([N+](=O)[O-])c1 (stereo not given) returned ALDH1A1 block 2.51µM* and IMPase Li inh 19.7%.
For COC(=O)CC1=COC2OCC3=CC[C@@H]1C32 (stereo not given in full) the results were ALDH1A1 block 9.2%[13.5 µM].
Screening COc1cccc2cc(C(=O)N3CCC(C)CC3)c(=O)oc12 returned ALDH1A1 block inconclusive, HPGD inh 12.6µM*, PNC inhibitor 25.8, IMPase inh -1.5 and IMPase Li inh inconclusive.
`CCCCCCCN(C(=O)CCl)c1cccc(C)c1` gave ALDH1A1 block 0.224µM*, HPGD inh -25.6%, PNC inhibitor 16.0, IMPase inh 13.5 and IMPase Li inh 1.4%.
O=C(c1ccccc1F)c1cc2c(cc1[N+](=O)[O-])OCCO2 was read as ALDH1A1 block 11.2µM* and IMPase Li inh 15.5%.
`CCOC(=O)c1cnc(SC)nc1Oc1cccc(NS(=O)(=O)c2ccc(Cl)cc2)c1` gave ALDH1A1 block 0.2%, HPGD inh -12.2%, PNC inhibitor -100.0*, IMPase inh 4.9 and IMPase Li inh 7.9%.
Screening CCOc1ccc(S(=O)(=O)N/N=C(\C)Cc2ccc(OC)cc2)cc1 returned ALDH1A1 block 2.82µM* and IMPase Li inh 1.4%.
Screening CN1CCN(C(=O)c2ccc3c(=O)n(Cc4ccco4)c(=S)[nH]c3c2)CC1 returned ALDH1A1 block inconclusive, HPGD inh -13.5%, PNC inhibitor 39.0, IMPase inh -1.6 and IMPase Li inh 46.6%[38.3 µM].
`CCC/C=C(\CCC)C(NC(=O)c1ccccc1)c1ccc(C(=O)OC)cc1` (stereo not given) gave ALDH1A1 block -10.2%, HPGD inh -13.2% and IMPase Li inh 7.4%.
CCCCOC(=O)Nc1cccc(C(C)=O)c1 was read as ALDH1A1 block -2.3%, HPGD inh 28.2µM*, PNC inhibitor inconclusive, IMPase inh 6.8 and IMPase Li inh -0.8%[38.3 µM].
Screening CCCCC1CCC(CCCC(C)CCC(=O)O)CC1 (stereo not given) returned IMPase inh 4.5.
For O=S(=O)(c1ccccc1)N(C1=NCCS1)S(=O)(=O)c1ccccc1 the results were ALDH1A1 block 8.91µM*, HPGD inh -2.3%, PNC inhibitor inconclusive, IMPase inh 8.2 and IMPase Li inh 7.1%[38.3 µM].
Screening COc1ccc(/C=C(/C#N)C(=O)Nc2ccccc2C)cc1C(=O)O returned ALDH1A1 block 5.5%, HPGD inh -16.4%, PNC inhibitor -16.3, IMPase inh 0.1 and IMPase Li inh -6.8%.
For CC(=O)n1nc(-c2cccc(C)c2)nc1SCC(=O)Nc1ccccc1 the results were ALDH1A1 block 4.0%, HPGD inh -18.1%, PNC inhibitor inconclusive, IMPase inh -6.4 and IMPase Li inh 4.4%.
`O=C(Cc1ccc(Cl)cc1)OCc1nnc(-c2ccccc2)o1` gave ALDH1A1 block 3.6% and IMPase Li inh -0.1%.
Screening COC(=O)CC1c2ccccc2C=C(/C=C/c2ccc3c(c2)OCO3)N1C(=O)OC (stereo not given) returned ALDH1A1 block inconclusive, HPGD inh inconclusive and IMPase Li inh 14.7%.
Screening CNC(=O)COc1ccc(Nc2nnc(-c3ccc(C)c(S(=O)(=O)NC(C)(C)C)c3)c3ccccc23)cc1 returned IMPase inh 8.3.
Screening CCOc1ccc(N2C(=O)CSC23CCCCC3)cc1 returned ALDH1A1 block inconclusive, PNC inhibitor 28.1 and IMPase inh 12.4.
CCOc1ccc(/C=C/C(=O)c2ccccc2)cc1 was read as ALDH1A1 block -1.2%.
For CN1CCN(c2ncc3ncc(=O)n(CCC#N)c3n2)CC1 the results were ALDH1A1 block inconclusive and IMPase Li inh -3.9%.
Screening NNC(=O)c1ccc([N+](=O)[O-])c(CS(=O)(=O)c2ccc(Cl)cc2)c1 returned ALDH1A1 block 11.2µM*, HPGD inh -18.9%, PNC inhibitor -10.8, IMPase inh -2.6 and IMPase Li inh 1.1%[38.3 µM].
`CC(Nc1nc(-c2ccc3c(c2)NC(=O)CO3)cs1)c1ccccc1` (stereo not given) gave ALDH1A1 block 6.31µM* and IMPase Li inh 22.5%.
Screening CCOc1cc(/C=N/NC(=O)COc2cccc(C)c2)ccc1OC(=O)c1cccs1 returned ALDH1A1 block -1.8%, HPGD inh -16.6%, PNC inhibitor 46.0, IMPase inh 1.9 and IMPase Li inh 12.0%[38.3 µM].
Screening O=C(/C=C/c1ccc([N+](=O)[O-])cc1)OCC(=O)N1c2ccccc2Sc2ccccc21 returned ALDH1A1 block 2.3%, HPGD inh -14.2%, PNC inhibitor -5.6 and IMPase Li inh -3.1%.
